{
  "source": "the supplement of paper PMC10338343",
  "note": "± gives the standard deviation.",
  "data": [
    {"test_system": "MILI (PIWIL2) piRISC loaded with L1MC piRNA (26 nt)", "test": "pre-steady-state target cleavage rate (min^-1); guide: L1MC piRNA 5'p-UAACUAAAUACUAUGCAAGCUGUAGG; MIWI and MILI are mouse PIWI proteins and EfPiwi is from a freshwater sponge; tags in brackets are library labels; higher = faster piRNA-guided slicing of the target", "conditions": "auxiliary factor: 500 nM mouse GTSF1", "summary_of_the_method": "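Active affinity-purified piRISC (1 nM) loaded with one synthetic guide was mixed with a transcribed, DNA-blocked target RNA library (0.1 nM), with or without 500 nM GTSF1 partner protein, in HEPES–potassium acetate buffer at 33 °C for 0–8 or 0–960 min. Uncleaved targets were sequenced, normalised to depth and to weakly complementary targets, and pooled across three trials, with k3 capped at 0.0001 min^-1. The pre-steady-state cleavage rate was determined with a burst-and-steady-state fit.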", "values": [
      {"sequence": "UCCUGGAUGUCGUUGCAUAGUAUUUCAGUUA", "pre-steady-state target cleavage rate": "0.0621 ± 0.017"},
      {"sequence": "UCCUGGAUGUGCUUGGAUAGUAAUUAGUUA", "pre-steady-state target cleavage rate": "0.0687 ± 0.014"},
      {"sequence": "UCCUGGAUGACCUUGCAUAGUAUAUAGUUA", "pre-steady-state target cleavage rate": "0.167 ± 0.034"},
      {"sequence": "UCCUGGAUGAGGUUGCAUAGUAUUUAGUAA", "pre-steady-state target cleavage rate": "0.0985 ± 0.018"},
      {"sequence": "UCCUGGAACAGCUACCAUAGUAUUUAGUAA", "pre-steady-state target cleavage rate": "0.23 ± 0.028"},
      {"sequence": "UCCUGGAUGAGCUUGCAUAGUUUUUUGUUA", "pre-steady-state target cleavage rate": "0.0139 ± 0.0061"},
      {"sequence": "UCCUCGAACAGCUUGCAUAGUAUUUAGUUA", "pre-steady-state target cleavage rate": "0.3 ± 0.017"},
      {"sequence": "UCCUGCUACAGCUAGCAAAGUAUUUAGUUA", "pre-steady-state target cleavage rate": "0.137 ± 0.012"},
      {"sequence": "UCCUGCUACAGCUUGCAUUGAAUUUAGUUA", "pre-steady-state target cleavage rate": "0.0223 ± 0.0052"},
      {"sequence": "UCCUGCUACUCGUUGCAUAGUAUUUAGUAA", "pre-steady-state target cleavage rate": "0.127 ± 0.02"},
      {"sequence": "UCCUGGAACAGUCUUGCAUAGUAUUUAGUUA", "pre-steady-state target cleavage rate": "0.26 ± 0.018"},
      {"sequence": "UCCUCCUAGAGCUUGCAAAGUAUUUAGUUA", "pre-steady-state target cleavage rate": "0.14 ± 0.0099"},
      {"sequence": "UCCUGGUACAGCUUCGUUAGUAUUUAGUAA", "pre-steady-state target cleavage rate": "0.165 ± 0.04"},
      {"sequence": "UCCUGGAUCAGCUUGCAAAGUAUUUUGUUA", "pre-steady-state target cleavage rate": "0.1 ± 0.018"},
      {"sequence": "UCCUGGAACAGCUUGCAUAGUAGUUUAGUUA", "pre-steady-state target cleavage rate": "0.175 ± 0.013"},
      {"sequence": "UCCUGGAUGAGCAUGGAUAGUAUUUAGUUA", "pre-steady-state target cleavage rate": "0.189 ± 0.019"},
      {"sequence": "UCCUGGUACAGCUUCCUUAGUAUUUAGUUA", "pre-steady-state target cleavage rate": "0.288 ± 0.052"},
      {"sequence": "UCCUGGAUGUGCAUGCAUAGUAUUUAGUUA", "pre-steady-state target cleavage rate": "0.116 ± 0.011"},
      {"sequence": "UCCUGGAACAGCUUGCAUAGAUAUUUAGUUA", "pre-steady-state target cleavage rate": "0.0184 ± 0.0071"},
      {"sequence": "UCCUGGAACAGCUUGGAAAGUAUUUAGUUA", "pre-steady-state target cleavage rate": "0.125 ± 0.0077"},
      {"sequence": "UCCUGGUACAGCAAGCAUAGUAUUUAGUAA", "pre-steady-state target cleavage rate": "0.239 ± 0.029"},
      {"sequence": "UCCUGGAUCUGCUUGCAUUGUAUUUAGUUA", "pre-steady-state target cleavage rate": "0.159 ± 0.015"},
      {"sequence": "UCCUGGAUGUGCUUGCAAUGUAUUUAGUAA", "pre-steady-state target cleavage rate": "0.0131 ± 0.0037"},
      {"sequence": "UCCUGGAUGAGCUUGCAUUGUAAUUAGUUA", "pre-steady-state target cleavage rate": "0.0683 ± 0.013"},
      {"sequence": "UCCUGGAUGUCGUUGCUUAGUAUUUUGUUA", "pre-steady-state target cleavage rate": "0.0541 ± 0.016"},
      {"sequence": "UCCUCCUACAGCUUGCAUUGUAUUUACUUA", "pre-steady-state target cleavage rate": "0.145 ± 0.021"},
      {"sequence": "UCCUGGAUGUCGUUGCGUAGUAUUUAGUUA", "pre-steady-state target cleavage rate": "0.0164 ± 0.0059"},
      {"sequence": "UCCUGGUACAGCUAGCAUACUAUUUAGUUA", "pre-steady-state target cleavage rate": "0.126 ± 0.026"},
      {"sequence": "UCCUGGAACAGCUAGCAUAGUUUUUAGUUA", "pre-steady-state target cleavage rate": "0.0448 ± 0.0092"},
      {"sequence": "UCCUGGUACUGCAUGCAUAGUAUUUAGUUA", "pre-steady-state target cleavage rate": "0.222 ± 0.02"},
      {"sequence": "UCCUGGAUGAGCUUGCAUAUUAUUUAGUUA", "pre-steady-state target cleavage rate": "0.0637 ± 0.0072"},
      {"sequence": "UCCUGGUACAGCUUGCAUAGUAUUUAUUUA", "pre-steady-state target cleavage rate": "0.166 ± 0.037"},
      {"sequence": "UCCUGGAUGAGCUUGCAUAGUAUAAUGUUA", "pre-steady-state target cleavage rate": "0.229 ± 0.061"},
      {"sequence": "UCCUCCUACAGCAACCAUAGUAUUUAGUUA", "pre-steady-state target cleavage rate": "0.21 ± 0.022"},
      {"sequence": "UCCUGGAACAGCUUUGCAUAGUAUUUAGUUA", "pre-steady-state target cleavage rate": "0.248 ± 0.016"},
      {"sequence": "UCCUGGAUGAGCUUGGUUAGUAUUUAGUAA", "pre-steady-state target cleavage rate": "0.175 ± 0.027"},
      {"sequence": "UCCUGGAUCAGCUUGCAUAGUUUUUUGUUA", "pre-steady-state target cleavage rate": "0.0453 ± 0.011"},
      {"sequence": "UCCUGGAUGUGCAUGCAUAGUAUUUUGUUA", "pre-steady-state target cleavage rate": "0.0798 ± 0.018"},
      {"sequence": "UCCUGGUACAGGUUGCAUAGUAUAUAGUUA", "pre-steady-state target cleavage rate": "0.42 ± 0.089"},
      {"sequence": "UCCUCCUUCAGCUUGCAUACUAUUUAGUUA", "pre-steady-state target cleavage rate": "0.0786 ± 0.013"}
    ]}
  ]
}
